Test results published in article PMC5700166.
Where a chain is given by its changes, count along the chain named.

Columns and labels:
Assay in all cases: protein-binding microarray (PBM); PBM: ~300 nM protein, 6 mM HEPES pH 7.8, 80 mM KCl, 0.5 mM EDTA, 0.5 mM EGTA, 6% glycerol, 35 ng/ul poly-dIdC, 1% milk, 1 h, room temperature; Ap Aiptasia and Nv Nematostella (sea anemones) / Co Capsaspora / Aq Amphimedon (sponge) / Dm Drosophila / Hu human; RHD is the Rel homology domain; high values mean tight binding
Settings in all cases: dsDNA, one strand shown
GST-Ap-NF-kB RHD = molecular target: T1, GST-Ap-NF-kB RHD (Exaiptasia pallida (Aiptasia), UniProt A0A913YAJ5 2-422)
T1 sequence: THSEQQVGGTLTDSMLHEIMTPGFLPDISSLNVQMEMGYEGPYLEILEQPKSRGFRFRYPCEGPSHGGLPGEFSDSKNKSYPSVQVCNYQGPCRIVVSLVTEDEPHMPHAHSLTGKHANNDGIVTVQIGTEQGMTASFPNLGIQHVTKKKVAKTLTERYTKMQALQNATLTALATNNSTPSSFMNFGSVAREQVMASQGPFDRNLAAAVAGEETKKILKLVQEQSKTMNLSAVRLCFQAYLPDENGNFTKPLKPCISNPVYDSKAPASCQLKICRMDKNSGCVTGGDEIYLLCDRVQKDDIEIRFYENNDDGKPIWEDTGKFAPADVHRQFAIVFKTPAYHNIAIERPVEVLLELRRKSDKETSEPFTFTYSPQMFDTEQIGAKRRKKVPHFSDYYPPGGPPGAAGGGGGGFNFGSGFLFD

[1] = molecular target: T2, GST-Nv-NF-kB (Cys allele) (Nematostella vectensis, UniProt E5G601 2-411)
T2 sequence: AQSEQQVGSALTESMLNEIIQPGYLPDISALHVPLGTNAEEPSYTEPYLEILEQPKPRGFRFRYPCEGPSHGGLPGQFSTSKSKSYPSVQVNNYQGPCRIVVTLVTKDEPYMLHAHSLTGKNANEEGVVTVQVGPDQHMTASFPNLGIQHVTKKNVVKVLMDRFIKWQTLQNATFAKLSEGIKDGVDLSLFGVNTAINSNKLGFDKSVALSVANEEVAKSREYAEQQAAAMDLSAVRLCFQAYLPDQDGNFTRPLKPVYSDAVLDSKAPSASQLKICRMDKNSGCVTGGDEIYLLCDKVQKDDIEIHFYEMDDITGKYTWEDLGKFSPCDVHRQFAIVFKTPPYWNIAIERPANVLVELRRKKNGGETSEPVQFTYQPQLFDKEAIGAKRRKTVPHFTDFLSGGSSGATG

[2] = molecular target: T3, GST-Nv-NF-kB (Ser allele) (Nematostella vectensis, UniProt A7UNT2 2-411)
T3 sequence: T2 sequence with Q21R, C66S, S207N, E215Q, V217A, E225K, A268E, D399E

GST-Co-NF-kB = molecular target: T4, GST-Co-NF-kB (Capsaspora owczarzaki, UniProt F1ARL5 200-546)
T4 sequence: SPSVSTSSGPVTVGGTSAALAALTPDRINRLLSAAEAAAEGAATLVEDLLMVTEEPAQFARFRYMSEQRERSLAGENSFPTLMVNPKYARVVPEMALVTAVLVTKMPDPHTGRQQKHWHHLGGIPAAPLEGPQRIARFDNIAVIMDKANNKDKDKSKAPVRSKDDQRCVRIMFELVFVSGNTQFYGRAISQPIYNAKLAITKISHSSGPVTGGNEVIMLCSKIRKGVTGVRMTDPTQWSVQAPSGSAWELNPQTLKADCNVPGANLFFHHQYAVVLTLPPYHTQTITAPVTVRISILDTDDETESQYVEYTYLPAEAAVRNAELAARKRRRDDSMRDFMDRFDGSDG

GST-Dm-Relish = molecular target: T5, GST-Dm-Relish (Drosophila melanogaster, UniProt Q94527 99-473)
T5 sequence: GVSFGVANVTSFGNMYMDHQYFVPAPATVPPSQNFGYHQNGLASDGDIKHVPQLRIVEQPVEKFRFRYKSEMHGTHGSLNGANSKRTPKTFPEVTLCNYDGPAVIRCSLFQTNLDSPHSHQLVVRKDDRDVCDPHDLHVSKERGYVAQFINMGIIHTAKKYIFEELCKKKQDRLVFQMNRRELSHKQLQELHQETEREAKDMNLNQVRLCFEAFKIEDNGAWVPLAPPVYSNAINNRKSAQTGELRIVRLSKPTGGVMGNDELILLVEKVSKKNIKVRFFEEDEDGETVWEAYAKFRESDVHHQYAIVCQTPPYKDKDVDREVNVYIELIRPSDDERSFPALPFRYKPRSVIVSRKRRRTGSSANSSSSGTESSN

GST-Aq-NF-kB = molecular target: T6, GST-Aq-NF-kB (Amphimedon queenslandica, UniProt A9Y5G7 2-389)
T6 sequence: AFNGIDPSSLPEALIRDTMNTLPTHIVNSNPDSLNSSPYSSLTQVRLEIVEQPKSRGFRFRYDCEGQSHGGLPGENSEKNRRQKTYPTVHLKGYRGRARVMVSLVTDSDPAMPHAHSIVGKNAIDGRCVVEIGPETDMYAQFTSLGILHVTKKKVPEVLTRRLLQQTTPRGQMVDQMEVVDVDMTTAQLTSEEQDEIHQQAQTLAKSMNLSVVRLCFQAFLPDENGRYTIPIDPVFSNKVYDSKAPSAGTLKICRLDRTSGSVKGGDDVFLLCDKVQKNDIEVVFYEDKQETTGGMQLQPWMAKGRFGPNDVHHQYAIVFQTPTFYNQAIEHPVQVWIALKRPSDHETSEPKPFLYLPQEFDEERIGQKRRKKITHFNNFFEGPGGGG

GST-Hu-p50 = GST-Hu-p50 (Homo sapiens, UniProt P19838 7-356)
GST-Hu-p50, sequence (P19838 7-356): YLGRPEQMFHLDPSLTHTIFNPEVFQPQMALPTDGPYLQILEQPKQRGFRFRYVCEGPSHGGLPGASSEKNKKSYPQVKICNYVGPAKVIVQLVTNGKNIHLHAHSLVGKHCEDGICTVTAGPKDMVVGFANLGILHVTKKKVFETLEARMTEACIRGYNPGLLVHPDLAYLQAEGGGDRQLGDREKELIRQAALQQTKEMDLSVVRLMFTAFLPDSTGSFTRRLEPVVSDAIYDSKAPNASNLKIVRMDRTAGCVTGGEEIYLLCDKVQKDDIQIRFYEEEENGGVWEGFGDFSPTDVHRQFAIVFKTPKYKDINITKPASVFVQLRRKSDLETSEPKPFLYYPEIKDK

Sequence | binding signal (GST-Ap-NF-kB RHD) [z-score] | binding signal [1] [z-score] | binding signal [2] [z-score] | binding signal (GST-Co-NF-kB) [z-score] | binding signal (GST-Dm-Relish) [z-score] | binding signal (GST-Aq-NF-kB) [z-score] | binding signal (GST-Hu-p50) [z-score]
CCGATTAACATCAAGGGGATCCCTGATGTTAATCGGGTCTTGATTCGCTTGACGCTGCTG | 9.22 | 6.41 | 7.34 | 3.82 | 10.3 | 6.69 | 5.5
CCGATTAACATCAATTCACCCCCTGATGTTAATCGGGTCTTGATTCGCTTGACGCTGCTG | 4.01 | 3.65 | 4.82 | 6.74 | 3.16 | 4.11 | 4.31
CCGATTAACATCAGATTTACCCCTGATGTTAATCGGGTCTTGATTCGCTTGACGCTGCTG | 3.07 | 2.72 | 3.18 | 6.39 | 2.13 | 3.62 | 3.46
CCGATTAACATCAGGGGGGAATATGATGTTAATCGGGTCTTGATTCGCTTGACGCTGCTG | 7.1 | 6.54 | 7.41 | 10.2 | 5.21 | 6.44 | 6.79
CCGATTAACATCAGGATACCCCCTGATGTTAATCGGGTCTTGATTCGCTTGACGCTGCTG | 7.7 | 4.68 | 4.35 | 4.59 | 5.79 | 6.35 | 5.02
CCGATTAACATCAGGACTTCCCCTGATGTTAATCGGGTCTTGATTCGCTTGACGCTGCTG | 10.1 | 10.5 | 9.94 | 4.57 | 9.98 | 10.4 | 6.36
CCGATTAACATCAGGACATTCCCTGATGTTAATCGGGTCTTGATTCGCTTGACGCTGCTG | 2.97 | 4.82 | 2.96 | 1.36 | 3.89 | 6.9 | 3.21
CCGATTAACATCAACTTCCCCCCTGATGTTAATCGGGTCTTGATTCGCTTGACGCTGCTG | 7.03 | 6.37 | 6.34 | 9.16 | 7.29 | 6.32 | 5.76
CCGATTAACATCAAAATTCCCTTTGATGTTAATCGGGTCTTGATTCGCTTGACGCTGCTG | 5.04 | 8.11 | 8.05 | 2.62 | 5.83 | 7.05 | 6.07
CCGATTAACATCAGAAGTGGGAATGATGTTAATCGGGTCTTGATTCGCTTGACGCTGCTG | 2.07 | 2 | 1.53 | 2.78 | 1.15 | 2.35 | 1.13
CCGATTAACATCACCGTGGGAAATGATGTTAATCGGGTCTTGATTCGCTTGACGCTGCTG | 1.9 | 2.4 | 2.68 | 3.18 | 1.32 | 1.95 | 2.29
CCGATTAACATCAAGGGAATTTCTGATGTTAATCGGGTCTTGATTCGCTTGACGCTGCTG | 6.34 | 8.61 | 8.46 | 4.25 | 5.45 | 7.24 | 5.75
CCGATTAACATCAAGAGATTCCCTGATGTTAATCGGGTCTTGATTCGCTTGACGCTGCTG | 3.17 | 3.88 | 3.73 | 2.46 | 2.38 | 4.06 | 2.78
CCGATTAACATCAGGGGACTCACTGATGTTAATCGGGTCTTGATTCGCTTGACGCTGCTG | 5.12 | 4.13 | 4.07 | 3.05 | 8.85 | 4.46 | 4.32
CCGATTAACATCAGGGGAAGTTATGATGTTAATCGGGTCTTGATTCGCTTGACGCTGCTG | 7.14 | 9.1 | 9.37 | 7.7 | 7.34 | 7.08 | 6.64
CCGATTAACATCAATTTTTCCCCTGATGTTAATCGGGTCTTGATTCGCTTGACGCTGCTG | 7 | 8.62 | 11.5 | 11.2 | 5.15 | 5.96 | 6.59
CCGATTAACATCAGGGGAATAACTGATGTTAATCGGGTCTTGATTCGCTTGACGCTGCTG | 6.5 | 8.18 | 7.95 | 7.09 | 9.39 | 6.98 | 5.61
CCGATTAACATCAAGAACCCCCGTGATGTTAATCGGGTCTTGATTCGCTTGACGCTGCTG | 6.68 | 4.55 | 5.31 | 3.25 | 8.39 | 5.21 | 5.41
CCGATTAACATCAGGGGGGAAACTGATGTTAATCGGGTCTTGATTCGCTTGACGCTGCTG | 7.64 | 7.15 | 8.2 | 11.1 | 5.47 | 5.87 | 6.97
CCGATTAACATCAAGAAAACCCCTGATGTTAATCGGGTCTTGATTCGCTTGACGCTGCTG | 6.98 | 7.2 | 6.87 | 2.44 | 7.76 | 6.52 | 6.8
CCGATTAACATCAGGGATCCCCCTGATGTTAATCGGGTCTTGATTCGCTTGACGCTGCTG | 12 | 10.2 | 9.22 | 5.15 | 11.1 | 10.3 | 6.45
CCGATTAACATCAAAAAATCCCCTGATGTTAATCGGGTCTTGATTCGCTTGACGCTGCTG | 11.7 | 11.9 | 13.6 | 6.83 | 10.7 | 9.56 | 8.06
CCGATTAACATCAGGGAAGACCCTGATGTTAATCGGGTCTTGATTCGCTTGACGCTGCTG | 4.49 | 5.72 | 3.5 | 1.33 | 7.97 | 7.06 | 3.16
CCGATTAACATCAAGGGTGGGAATGATGTTAATCGGGTCTTGATTCGCTTGACGCTGCTG | 1.69 | 1.84 | 1.42 | 2.88 | 1.66 | 2.63 | 1.83
